In PubChem BioAssay AID1159580 (chemical genetic matrix, 2015):
About 2,000 (36%) of roughly 5,500 compounds were called active. Another 18% or so got no clear call; they are omitted. Rule as the data show it: active = normalized growth mostly below about 0.91 (no sharp cut-off); inconclusive = no clear call, values can overlap the other calls; inactive = mostly above about 0.92. The list shows a part of the results.

Experiment: chemical genetic growth profiling, strain panel (AID 1159580);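 also: tested at 20 µM; growth read once vehicle control cultures reached saturation at 30 °C; 1 = growth at the plate median or of vehicle wells; lower values mean less growth of the strain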
Details: S. cerevisiae deletion strains, growth OD

Measured: normalized growth

O=c1c(-c2ccc3c(c2)OCO3)coc2cc(O)ccc12
inactive: locus YAL013W, strain DEP1, active compounds read low 1 | locus YAL021C, strain ccr4, active compounds read low 0.994 | locus YAL026C, strain drs2, active compounds read low 1 | locus YAL030W, strain snc1, active compounds read low 0.991 | locus YBL061C, strain skt5, active compounds read low 0.99 | locus YBR009C, strain hhf1, active compounds read low 0.978 | locus YBR021W, strain FUR4, active compounds read low 0.991 | locus YBR023C, strain chs3, active compounds read low 0.996 | locus YBR171W, strain sec66, active compounds read low 1 | locus YBR229C, strain ROT2, active compounds read low 0.989 | locus YBR231C, strain swc5, active compounds read low 0.985 | locus YBR279W, strain paf1, active compounds read low 0.994 | locus YCL011C, strain gbp2, active compounds read low 0.999 | locus YCL016C, strain dcc1, active compounds read low 0.993 | locus YCL029C, strain bik1, active compounds read low 0.969 | locus YCL061C, strain MRC1, active compounds read low 0.998 | locus YCL069W, strain vba3, active compounds read low 1 | locus YCR088W, strain abp1, active compounds read low 0.998 | locus YDL005C, strain med2, active compounds read low 0.984 | locus YDL035C, strain GPR1, active compounds read low 1 | locus YDL040C, strain nat1, active compounds read low 0.993 | locus YDL074C, strain BRE1, active compounds read low 1.04 | locus YDL101C, strain DUN1, active compounds read low 0.998 | locus YDL134C, strain PPH21, active compounds read low 1 | locus YDL185W, strain tfp1, active compounds read low 0.981 | locus YDL192W, strain arf1, active compounds read low 0.977 | locus YDR001C, strain nth1, active compounds read low 1.01 | locus YDR069C, strain doa4, active compounds read low 0.977 | locus YDR101C, strain arx1, active compounds read low 0.98 | locus YDR137W, strain rgp1, active compounds read low 0.979 | locus YDR150W, strain NUM1, active compounds read low 0.995 | locus YDR159W, strain sac3, active compounds read low 0.96 | locus YDR162C, strain NBP2, active compounds read low 1.01 | locus YDR195W, strain ref2 0.957 | locus YDR297W, strain sur2, active compounds read low 0.989 | locus YDR318W, strain mcm21, active compounds read low 0.972 | locus YDR334W, strain swr1, active compounds read low 1 | locus YDR335W, strain msn5, active compounds read low 1 | locus YDR388W, active compounds read low 0.973 | locus YDR392W, strain spt3, active compounds read low 0.919 | locus YDR502C, strain sam2, active compounds read low 0.992 | locus YEL003W, strain gim4, active compounds read low 1 | locus YEL037C, strain rad23, active compounds read low 1 | locus YEL061C, strain CIN8 (second series), active compounds read low 1.01 | locus YEL061C, strain CIN8, active compounds read low 0.998 | locus YER015W, strain faa2, active compounds read low 0.99 | locus YER016W, strain bim1, active compounds read low 0.988 | locus YER110C, active compounds read low 0.979 | locus YER111C, strain swi4, active compounds read low 1 | locus YER155C, strain BEM2 (second series), active compounds read low 0.974 | locus YER155C, strain BEM2, active compounds read low 0.995 | locus YER167W, strain BCK2, active compounds read low 0.983 | locus YFR010W, strain ubp6, active compounds read low 1 | locus YGL078C, strain dbp3, active compounds read low 0.98 | locus YGL086W, strain mad1, active compounds read low 0.983 | locus YGL167C, strain pmr1, active compounds read low 0.988 | locus YGL173C, strain kem1, active compounds read low 0.995 | locus YGL227W, strain vid30, active compounds read low 1 | locus YGL240W, strain doc1, active compounds read low 0.952 | locus YGL248W, strain PDE1, active compounds read low 0.991 | locus YGL253W, strain hxk2, active compounds read low 1 | locus YGR078C, strain PAC10, active compounds read low 1.01 | locus YGR135W, strain pre9, active compounds read low 0.987 | locus YGR229C, strain SMI1, active compounds read low 1.03 | locus YGR252W, strain gcn5, active compounds read low 0.932 | locus YHR013C, strain ard1, active compounds read low 0.96 | locus YHR027C, strain rpn1, active compounds read low 0.994 | locus YHR030C, strain SLT2, active compounds read low 0.998 | locus YHR079C, strain IRE1 (second series), active compounds read low 0.964 | locus YHR094C, strain hxt1, active compounds read low 0.981 | locus YHR129C, strain ARP1, active compounds read low 1 | locus YHR142W, strain chs7, active compounds read low 1.01 | locus YHR200W, strain rpn10, active compounds read low 0.978 | locus YIL066C, strain RNR3, active compounds read low 0.998 | locus YIL073C, strain SPO22, active compounds read low 0.93 | locus YIL125W, strain kgd1, active compounds read low 0.993 | locus YIR030C, strain dcg1, active compounds read low 0.984 | locus YJL092W, strain hpr5, active compounds read low 1.01 | locus YJL095W, strain BCK1 (second series), active compounds read low 0.989 | locus YJL095W, strain BCK1, active compounds read low 1.04 | locus YJL115W, strain asf1, active compounds read low 0.995 | locus YJL129C, strain trk1, active compounds read low 0.99 | locus YJL134W, strain LCB3, active compounds read low 0.991 | locus YJL154C, strain vps35, active compounds read low 1.01 | locus YJL164C, strain tpk1, active compounds read low 0.979 | locus YJL166W, strain qcr8, active compounds read low 0.974 | locus YJL168C, strain set2, active compounds read low 0.983 | locus YJL187C, strain SWE1 (second series), active compounds read low 1 | locus YJL187C, strain SWE1, active compounds read low 0.987
